Assay results: the supplement of paper PMC4380459

test system: tubulin (bovine brain); assay: tubulin polymerization end-point dOD, fold change relative to DMSO vehicle; higher = more polymerization (stabilization); details: 50 µM; 60 min; 37 °C
Method: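 In-vitro tubulin polymerization assay (Cytoskeleton HTS kit) with 4 mg/ml bovine brain tubulin in G-PEM buffer and compound at 50 uM (0.5% DMSO). Turbidity was read at 340 nm every minute for 1 h at 37 C. The end-point change in OD (dOD) was converted to % fold change relative to the DMSO vehicle (0%), and runs were scaled using DMSO and Taxol controls. The paper calls >20% an effect, 20-40% weak and >40% strong; positive values mean stabilization, negative values destabilization. Scale: negative = destabilization.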

| Compound | tubulin polymerization end-point dOD |
| --- | --- |
| Cc1cccc(Cc2cnc(NC(=O)c3sc4ccccc4c3Cl)s2)c1 | 81.7% |
| CCOc1c(Cl)cc(C(=O)N2CCN(c3cccc(C)c3)CC2)cc1OC | -52.8% |
| Cc1ccc(C)c(NC(=O)CSc2nc3cc4c(cc3cc2C#N)OCO4)c1 | 52.6% |
| O=c1[nH]c(/C=C/c2ccccc2)nc2sc3c(c12)CCCC3 | -32.9% |
| COc1cccc(N2CCN(C(=O)c3cc(C4CC4)nc4ccccc34)CC2)c1 | -85.1% |
| COc1ccc(C2(C(=O)NC(C)c3nc(-c4ccncc4)n[nH]3)CC2)cc1 (stereo not given) | -41.3% |
| Cc1cccc2cc3c(N)c(C(=O)N4CCCc5ccccc54)sc3nc12 | -46.4% |
| Cc1cc2cc3c(cc2nc1SCC(=O)Nc1ccccc1Br)OCO3 | -1.3% |
| CCOc1ccc(C2=[NH+]c3ccccc3C(c3cccnc3)=NN2)cc1 | 109% |
| COc1ccc2nc(/C=C/c3cccc(F)c3)sc2c1 | 6.83% |
| CCc1ccccc1NC(=O)CSc1nc2cc3c(cc2cc1CC)OCO3 | -65% |
| O=c1c(Cl)c(N2CC=C(c3ccccc3)CC2)cnn1-c1nc2ccccc2[nH]1 | -22.9% |
| COc1cccc2sc(NC(=O)C3CN(C(C)=O)c4ccccc4O3)nc12 (stereo not given) | -38.1% |
| O=C(Nc1ncc(Cc2ccc(Cl)cc2Cl)s1)c1cnccn1 | 6.51% |
| CCOc1ccc2nc(SCC(=O)Nc3ccccc3CC)c(C#N)cc2c1 | -22.2% |
| Nc1nc(SCC(=O)NC2CCCCC2)nc2sc3c(c12)CCCC3 | -12% |
| COc1ccc2nc(SCC(=O)NCCc3ccc(OC)c(OC)c3)c(C)cc2c1 | -15% |
| CCOC(=O)Nc1nc2ccccc2[nH]1 | 0.459% |
| CCc1ccccc1NC(=S)N(CCCO)Cc1cc2cc(C)cc(C)c2[nH]c1=O | -51.6% |
| Cc1cc(C(=O)Nc2nc3cc4c(cc3s2)OCCO4)c2c(C)nn(C)c2n1 | 28.4% |

| Compound | tubulin polymerization end-point dOD |
| --- | --- |
| CC(=O)c1c(C)oc2c1cc(NS(=O)(=O)c1ccc(Cl)cc1)c1ccccc12 | 2.59% |
| Cc1cccc2cc3c(N)c(C(=O)Nc4ccccc4N4CCOCC4)sc3nc12 | 411% |
| O=C(Nc1ccc(N2CCCCCC2)cc1)C1COc2ccccc2C1 (stereo not given) | 37.7% |
| CCc1ccc2nc(SCC(=O)Nc3ccccc3OC)c(C#N)cc2c1 | -25% |
| N#Cc1ccsc1NC(=O)C1COc2ccccc2C1 (stereo not given) | -10.4% |
| Cc1ccc(C(=O)CSc2nc3c(C)cccc3cc2C#N)cc1 | -15.2% |
| CC1Oc2nc3ccccc3cc2CN(Cc2ccc(F)cc2)C1=O (stereo not given) | 3.19% |
| Cc1cc(N2CCN(C(=O)c3c[nH]nc3-c3ccccc3)CC2)nc(C(C)C)n1 | -15.2% |
| Cc1csc(NC(=O)CSc2nnc(-c3cccnc3)n2-c2ccccc2C)n1 | -45.1% |
| CCc1cc2cc3c(cc2nc1SCC(=O)NCCc1ccccc1)OCO3 | 387% |
| COc1cc(CNc2ccc(Br)cc2)cc(OC)c1OC | -37.3% |
| CCS(=O)(=O)N1CCc2cc(C(=O)Cn3cnc4sc(C)c(-c5ccccc5)c4c3=O)ccc21 | 38.3% |
| COc1cc(-c2onc3ccc(Cl)cc23)cc(OC)c1OC | 95.2% |
| COc1cccc(/C=N/NC(=O)c2ccc(N3CCCC3=O)cc2)c1 | 11.9% |
| COc1ccc2nc(SCC(=O)Nc3ccccc3OC)c(C#N)cc2c1 | -9.01% |
| Cc1ccc(NC(=O)c2cc(F)c(Cl)cc2Cl)nc1 | -57.6% |
| COc1cn(-c2ccccc2)nc1C(=O)N1CCc2ccccc21 | -57.4% |
| Cc1ccc2cc(C#N)c(SCC(=O)c3ccccc3)nc2c1 | -46.9% |
| Cc1cc2nc(-c3ccc(SCC#N)nc3)[nH]c2cc1C | 51.8% |
| Cc1cnc(C(=O)Nc2ncc(Cc3ccc(C#N)cc3)s2)cn1 | -30.4% |
